PubChem BioAssay (Tox21)
Records with an inconclusive call do not appear. Entries that show only a call come without a potency. Calls of active or inactive are those of the source. Unless noted, calls follow the shape of the dose curve; as a rule, active = well fitted curve in the direction sought with a large enough effect in the repeat runs; inconclusive = weak or mixed curves; inactive = no such curve, though single readings can be large; an effect the other way counts as inactive or inconclusive.

Columns and labels:
[1] = molecular target: Peroxisome proliferator-activated receptor gamma (Homo sapiens) (UniProt P37231); experiment: qHTS assay to identify small molecule antagonists of the peroxisome proliferator-activated receptor gamma (PPARg) signaling pathway (AID 743191; calls by dose curve; also: nearly all actives have a fitted effect of over 30% in size; also: potency is read from the fitted curve at half-maximal effect)
Procedure, shortened: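 GeneBLAzer PPARg UAS-bla HEK293H cells, 5 h post-plating, exposed to compounds 17 h at 37C. LiveBLAzer B/G FRET substrate added for 1 h at room temperature; beta-lactamase reporter read by fluorescence intensity.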

[2] = qHTS assay to identify small molecule antagonists of the peroxisome proliferator-activated receptor gamma (PPARg) signaling pathway - cell viability counter screen (AID 743194); also: nearly all actives have a fitted effect of over 55% in size; also: potency is read from the fitted curve at half-maximal effect
Procedure, shortened: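 Cytotoxicity counter screen in PPARg-bla HEK293H cells, same wells as reporter assay. Compounds plus 50 nM rosiglitazone (final) for 17 h at 37 C, then viability read by CellTiter-Glo luminescence.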

[3] = qHTS assay for small molecule agonists of the antioxidant response element (ARE) signaling pathway (AID 743202; active = well fitted activation curve with a large enough effect in the signal ratio in the repeat runs, not every such curve was filed as active; the % refers to the signal ratio; also: potency is read from the fitted curve at half-maximal effect)
Procedure, shortened: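 ARE-bla HepG2 cells (beta-lactamase reporter under the antioxidant response element), plated 5 hours, then exposed to compounds 16 hours at 37 C. LiveBLAzer B/G FRET substrate added for 2 hours at room temperature; fluorescence intensity read.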

[4] = qHTS assay for small molecule activators of the heat shock response signaling pathway - cell viability counter screen (AID 743209); also: nearly all actives have a fitted effect of over 50% in size; also: potency is read from the fitted curve at half-maximal effect
Procedure, shortened: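 Luminescence from CellTiter-Glo, added after the beta-lactamase FRET read, gave the viability signal. Cells were HSE-bla HeLa treated with DMSO-dissolved compounds for 5 h at 37 C following overnight plating.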

[5] = qHTS assay for small molecule activators of the heat shock response signaling pathway (AID 743210; active = well fitted activation curve with a large enough effect in the signal ratio in the repeat runs, with a control signal flat, not every such curve was filed as active; the % refers to the signal ratio; also: series mostly up to about 63 µM)
Procedure, shortened: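 HSE-bla HeLa cells (beta-lactamase reporter under heat shock response elements), plated overnight, then exposed to compounds 5 h at 37 C; LiveBLAzer B/G FRET substrate added, 2.5 h at room temperature, fluorescence intensity read.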

[6] = qHTS assay to identify small molecule agonists of the peroxisome proliferator-activated receptor delta (PPARd) signaling pathway - cell viability counter screen (AID 743211); also: nearly all actives have a fitted effect of over 55% in size; also: potency is read from the fitted curve at half-maximal effect
Procedure, shortened: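 qHTS cell viability: PPARd-bla HEK293H; 17 h cpd, 37C; CellTiter-Glo, luminescence at 30 min RT.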

[7] = molecular target: Peroxisome proliferator-activated receptor delta (Homo sapiens) (UniProt Q03181); experiment: qHTS assay to identify small molecule agonists of the peroxisome proliferator-activated receptor delta (PPARd) signaling pathway (AID 743212; calls by dose curve)
Procedure, shortened: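 GeneBLAzer UAS-bla HEK293H cells carrying a PPARδ construct were exposed to compounds at 37 °C. Beta-lactamase activity was read by FRET fluorescence after 2 h at room temperature with LiveBLAzer B/G substrate.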

[8] = qHTS assay to identify small molecule antagonists of the peroxisome proliferator-activated receptor delta (PPARd) signaling pathway - cell viability counter screen (AID 743213); also: nearly all actives have a fitted effect of over 50% in size; also: potency is read from the fitted curve at half-maximal effect
Procedure, shortened: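 PPARd-bla HEK293H cells were treated with compounds plus agonist L165041 (300 nM final) for 17 h at 37 C. Viability was then read in the same wells by CellTiter-Glo luminescence after 30 min at room temperature.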

[9] = molecular target: Peroxisome proliferator-activated receptor delta (Homo sapiens) (UniProt Q03181); experiment: qHTS assay to identify small molecule antagonists of the peroxisome proliferator-activated receptor delta (PPARd) signaling pathway (AID 743215; active = well fitted inhibition curve with a large enough effect in the signal ratio in the repeat runs, not every such curve was filed as active; the % refers to the signal ratio;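 also: cells stimulated with agonist L165041 at 300 nM final during compound exposure; series mostly up to about 62 µM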)
Procedure, shortened: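 Read-out is beta-lactamase FRET fluorescence, measured 2 h after substrate addition at room temperature. Beforehand, UAS-bla HEK293H cells carrying the PPARd reporter were exposed to compounds with L165041 at 300 nM final for 17 h at 37 C.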

[10] = molecular target: Bile acid receptor (Homo sapiens) (UniProt Q96RI1); experiment: qHTS assay to identify small molecule antagonists of the farnesoid-X-receptor (FXR) signaling pathway (AID 743217; active = well fitted inhibition curve with a large enough effect in the signal ratio in the repeat runs, not every such curve was filed as active; the % refers to the signal ratio; also: potency is read from the fitted curve at half-maximal effect)
Procedure, shortened: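 HEK 293T FXR-UAS-bla, 5000 cells/well; compound + CDCA 50 uM final; 16 h, 37 °C; B/G FRET substrate 2 h RT; fluorescence.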

[11] = qHTS assay to identify small molecule agonists of the farnesoid-X-receptor (FXR) signaling pathway - cell viability counter screen (AID 743218); also: nearly all actives have a fitted effect of over 45% in size; also: potency is read from the fitted curve at half-maximal effect
Procedure, shortened: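 HEK 293T FXR-bla cells; 5 h pre-incubation, 16 h compound exposure at 37 C; LiveBLAzer substrate 2 h RT, then CellTiter-Glo 30 min RT, luminescence.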

[12] = molecular target: Bile acid receptor (Homo sapiens) (UniProt Q96RI1); experiment: qHTS assay to identify small molecule agonists of the farnesoid-X-receptor (FXR) signaling pathway (AID 743220; active = well fitted activation curve with a large enough effect in the signal ratio in the repeat runs, not every such curve was filed as active; the % refers to the signal ratio)
Procedure, shortened: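 Beta-lactamase reporter under UAS control in GeneBLAzer FXR HEK 293T cells (5000/well) measured with LiveBLAzer FRET substrate after 2 h at room temperature. Compound exposure lasted 16 h at 37C.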

[13] = qHTS assay to identify small molecule antagonists of the farnesoid-X-receptor (FXR) signaling pathway - cell viability counter screen (AID 743221; active = well fitted cell-killing curve with a large enough effect in the repeat runs, not every such curve was filed as active; also: nearly all actives have a fitted effect of over 50% in size; also: potency is read from the fitted curve at half-maximal effect)
Procedure, shortened: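 After a 5 h settling period, FXR-bla HEK 293T cells receive compound and chenodeoxycholic acid (50 uM final) and incubate 16 h at 37 C; CellTiter-Glo luminescence, read after 30 min at room temperature, reports cell viability.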

[14] = molecular target: Vitamin D3 receptor (Homo sapiens) (UniProt P11473); experiment: qHTS assay to identify small molecule agonists of the vitamin D receptor (VDR) signaling pathway (AID 743222; calls by dose curve)
Procedure, shortened: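 VDR-bla cells, 2,000/well; 4 h preincubation 37C; cpd (DMSO) 16 h; LiveBLAzer B/G substrate 2 h RT; fluorescence intensity read.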

[15] = molecular target: Vitamin D3 receptor (Homo sapiens) (UniProt P11473); experiment: qHTS assay to identify small molecule antagonists of the vitamin D receptor (VDR) signaling pathway (AID 743223; active = well fitted inhibition curve with a large enough effect in the signal ratio in the repeat runs, not every such curve was filed as active; the % refers to the signal ratio)
Procedure, shortened: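 Reporter line VDR-bla; stimulus 1alpha,25-(OH)2 vitamin D3, 3 nM final; compound co-addition, 16 h 37C/5% CO2; LiveBLAzer B/G substrate 2 h RT; fluorescence intensity.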

[16] = qHTS assay for small molecule agonists of the antioxidant response element (ARE) signaling pathway - cell viability counter screen (AID 743203; calls by dose curve; also: nearly all actives have a fitted effect of over 55% in size; also: potency is read from the fitted curve at half-maximal effect)
Procedure, shortened: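 HepG2 cells carrying ARE-driven beta-lactamase; 2,000 cells/well; 5 hrs plating; compound pinned from DMSO; 16 hrs 37C/5% CO2; CellTiter-Glo added; 30 min RT; luminescence.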

[17] = qHTS assay to identify small molecule that activate the aryl hydrocarbon receptor (AhR) signaling pathway - cell viability counter screen (AID 743086); also: nearly all actives have a fitted effect of over 45% in size; also: potency is read from the fitted curve at half-maximal effect
Procedure, shortened: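 HepG2-AhR-luc (HG2L7.5c1) cells, 4000/well, treated 24 h at 37 C with compound; viability measured as CellTiter-Fluor fluorescence after 30 min in the same wells as the luciferase read.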

Sequence of Peroxisome proliferator-activated receptor gamma (Homo sapiens) (P37231 whole entry, looked up): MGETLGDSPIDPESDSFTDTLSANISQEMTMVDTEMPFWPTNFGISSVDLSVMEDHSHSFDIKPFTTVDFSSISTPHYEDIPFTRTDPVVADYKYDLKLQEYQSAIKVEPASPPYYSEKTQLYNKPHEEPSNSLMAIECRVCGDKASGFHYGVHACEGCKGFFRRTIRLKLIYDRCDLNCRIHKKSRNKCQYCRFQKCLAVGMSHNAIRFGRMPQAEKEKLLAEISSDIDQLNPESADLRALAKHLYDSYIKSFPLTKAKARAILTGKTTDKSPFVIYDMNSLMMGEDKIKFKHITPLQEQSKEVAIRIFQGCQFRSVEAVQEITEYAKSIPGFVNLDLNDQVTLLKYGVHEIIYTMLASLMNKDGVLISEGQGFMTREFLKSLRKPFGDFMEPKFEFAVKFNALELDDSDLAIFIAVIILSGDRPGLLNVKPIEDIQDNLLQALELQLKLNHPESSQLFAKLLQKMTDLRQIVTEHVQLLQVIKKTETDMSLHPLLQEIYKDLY
Sequence of Vitamin D3 receptor (Homo sapiens) (P11473 whole entry, looked up): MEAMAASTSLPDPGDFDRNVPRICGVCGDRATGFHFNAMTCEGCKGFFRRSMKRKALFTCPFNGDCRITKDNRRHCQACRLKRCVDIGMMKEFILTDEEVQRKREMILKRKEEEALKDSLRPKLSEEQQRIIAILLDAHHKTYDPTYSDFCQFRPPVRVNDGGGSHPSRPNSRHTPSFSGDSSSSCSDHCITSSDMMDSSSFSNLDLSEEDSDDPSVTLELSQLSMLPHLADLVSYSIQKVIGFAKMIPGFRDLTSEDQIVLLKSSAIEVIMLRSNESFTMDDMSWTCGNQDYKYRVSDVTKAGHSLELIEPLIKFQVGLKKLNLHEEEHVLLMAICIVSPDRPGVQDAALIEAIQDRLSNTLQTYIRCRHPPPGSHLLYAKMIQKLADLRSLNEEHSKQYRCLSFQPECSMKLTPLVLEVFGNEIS
Sequence of Bile acid receptor (Homo sapiens) (Q96RI1 whole entry, looked up): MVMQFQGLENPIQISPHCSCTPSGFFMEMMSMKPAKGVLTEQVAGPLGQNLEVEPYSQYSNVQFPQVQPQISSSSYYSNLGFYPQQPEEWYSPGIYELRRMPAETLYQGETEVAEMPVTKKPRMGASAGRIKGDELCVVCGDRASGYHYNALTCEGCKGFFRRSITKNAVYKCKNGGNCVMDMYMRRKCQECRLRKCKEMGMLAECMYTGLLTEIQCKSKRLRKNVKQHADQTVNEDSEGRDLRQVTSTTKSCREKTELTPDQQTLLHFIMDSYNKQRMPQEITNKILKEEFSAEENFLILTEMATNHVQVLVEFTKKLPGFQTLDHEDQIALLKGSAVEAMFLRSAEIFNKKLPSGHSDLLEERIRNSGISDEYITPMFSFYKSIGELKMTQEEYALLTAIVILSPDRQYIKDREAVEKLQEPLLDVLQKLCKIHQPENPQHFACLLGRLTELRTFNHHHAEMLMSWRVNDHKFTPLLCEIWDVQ
Sequence of Peroxisome proliferator-activated receptor delta (Homo sapiens) (Q03181 whole entry, looked up): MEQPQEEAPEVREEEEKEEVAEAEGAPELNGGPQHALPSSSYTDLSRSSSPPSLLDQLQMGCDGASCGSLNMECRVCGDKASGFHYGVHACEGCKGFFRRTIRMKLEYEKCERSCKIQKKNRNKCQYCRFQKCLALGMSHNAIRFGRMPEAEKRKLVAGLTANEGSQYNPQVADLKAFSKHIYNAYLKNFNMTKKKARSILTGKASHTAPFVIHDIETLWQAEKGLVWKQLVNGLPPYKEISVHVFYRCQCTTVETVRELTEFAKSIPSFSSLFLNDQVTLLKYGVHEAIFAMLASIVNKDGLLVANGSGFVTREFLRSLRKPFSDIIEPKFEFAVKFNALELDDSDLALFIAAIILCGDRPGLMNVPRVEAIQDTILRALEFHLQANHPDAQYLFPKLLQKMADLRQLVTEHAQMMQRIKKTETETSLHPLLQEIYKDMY

| SMILES | Potency [1] | Potency [2] | Potency [3] | Potency [4] | Potency [5] | Potency [6] | Potency [7] | Potency [8] | Potency [9] | Potency [10] | Potency [11] | Potency [12] | Potency [13] | Potency [14] | Potency [15] | Potency [16] | Potency [17] |
| --- | --- | --- | --- | --- | --- | --- | --- | --- | --- | --- | --- | --- | --- | --- | --- | --- | --- |
| N#CC1(c2ccc(F)cc2)CCC(=O)CC1 | inactive | inactive | inactive | inactive | inactive | inactive | inactive | inactive | inactive | inactive | inactive | inactive | inactive | inactive | inactive | – | – |
| Clc1ccc(C(Cn2ccnc2)OCc2ccc(Sc3ccccc3)cc2)c(Cl)c1 (stereo not drawn) | – | – | – | – | – | 29.8 µM (active) | inactive | inactive | inactive | – | – | – | – | inactive | – | – | – |
| COC(=O)c1cc(Cl)ccc1OC | inactive | inactive | inactive | – | inactive | inactive | inactive | inactive | inactive | – | – | – | inactive | inactive | – | inactive | – |
| O=c1[nH]sc2cc(Cl)ccc12 | – | inactive | – | – | – | 26.6 µM (active) | – | 11.9 µM (active) | – | – | – | inactive | – | – | – | inactive | – |
| CCC(CN)=C(c1ccccc1)c1ccccc1 | – | inactive | inactive | inactive | inactive | 29.8 µM (active) | inactive | 13.3 µM (active) | – | – | 23.7 µM (active) | – | – | inactive | inactive | – | – |
| COC(=O)C1=C(C)NC(C)=C(C(=O)OCCc2ccc(N3CCN(C(c4ccccc4)c4ccccc4)CC3)cc2)C1c1cccc([N+](=O)[O-])c1 (stereo not drawn) | – | inactive | – | – | – | inactive | inactive | inactive | inactive | – | inactive | – | inactive | inactive | – | inactive | – |
| COc1c(C)c2c(c(O)c1C/C=C(\C)CCC(=O)O)C(=O)OC2 | 0.473 µM (active) | inactive | – | inactive | inactive | – | – | – | – | – | – | inactive | – | inactive | – | – | inactive |
| Nc1nc2ccccc2n1Cc1ccc(F)cc1 | – | – | – | inactive | – | – | inactive | inactive | – | – | inactive | – | inactive | inactive | – | inactive | – |
| CCCCCCCC(=O)[O-].CCCCCCCC(=O)[O-].[Zn+2] | inactive | inactive | inactive | inactive | inactive | inactive | – | inactive | – | – | inactive | – | inactive | inactive | – | – | – |
| Cc1oc(-c2ccccc2)nc1CCC(=O)c1ccc(CC2SC(=O)NC2=O)cc1 (stereo not drawn) | – | inactive | 13.3 µM (active) | inactive | – | inactive | – | inactive | – | – | inactive | – | inactive | – | inactive | inactive | – |
| CC1=C(C(=O)OC(C)C)C(c2cccc([N+](=O)[O-])c2)C(C(=O)OC2CN(C(c3ccccc3)c3ccccc3)C2)=C(N)N1 (stereo not drawn) | – | 23.7 µM (active) | – | 10.6 µM (active) | – | 11.9 µM (active) | – | – | inactive | 29.8 µM (active) | 13.3 µM (active) | – | 26.6 µM (active) | – | – | 23.7 µM (active) | – |
| O=[N+]([O-])c1cc([N+](=O)[O-])c2ccc(S(=O)(=O)O)cc2c1O | – | inactive | – | inactive | – | inactive | – | inactive | – | – | inactive | – | inactive | – | – | inactive | 24.2 µM (active) |
| Cc1cccc(N(C)C(=S)Oc2ccc3c(c2)C2CCC3C2)c1 (stereo not drawn) | inactive | inactive | – | inactive | inactive | inactive | inactive | – | inactive | – | – | – | inactive | – | – | inactive | – |
